Assay outcomes: PubChem BioAssay, National Center for Advancing Translational Sciences (NCATS)
KinaseGlo FLuc = Kinase-Glo luciferase inhibition (counter-screen); Q27757; Kinase-Glo luciferase, ATP luminescence, 8 min; Potency, µM (titrated, usually from 38.3 µM), for inactives: at the top dose activity change, negative = inhibition, usual class: inhibitors; hit rate 0.28% among 200,000; also: potency is read from the fitted curve at half-maximal effect; % is scaled to controls: 0 for no effect and ±100 for the full control effect; nearly all actives have a fitted effect of over 60% in size
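Luminescence was the read-out, taken after 8-minute incubation at ambient temperature. Luciferase turned over luciferin with 10 uM ATP in imidazole pH 7.2 buffer containing KCl, MgCl2, Tween 20 and BSA.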
TRPV1 ag = agonists of human vanilloid receptor 1 (TRPV1); Q8NER1; AID 540275; activation, % at 8.33 µM; TRPV1-expressing cells, Fluo-8 calcium influx, agonist mode; hit rate 0.19% among 320,000; in the data active = activation above about 80%; inconclusive = between about 30% and that limit; also: 0% is about no effect
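TRPV1-expressing cells were cultured overnight at 35.5C and loaded with Fluo-8 calcium dye for 40 to 90 min at room temperature. After a 10 s baseline, compound was added and calcium influx was read kinetically for 3 min (ex 480/em 520 nm).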
MBNL1-CUG inh = inhibitors of human MBNL1 binding to CUG repeat RNA; Q9NR56; TR-FRET MBNL1-His/biotin-(CUG)12 binding, 665/545 ratio; Potency, µM (top dose mostly 57.5 µM), for the others: at the top dose activity change, negative = inhibition, hits mostly inhibitors; hit rate 0.036% among 280,000; active = well fitted inhibition curve with a large enough effect in the signal ratio, with a control signal flat, not every such curve was filed as active; inconclusive = small, poorly fitted or top-dose-only effect, or effect the other way, or a change in a side signal; inactive = no such curve, though single readings can be large or run the other way; the % refers to the signal ratio; also: potency is read from the fitted curve at half-maximal effect; % is scaled to controls: 0 for no effect and ±100 for the full control effect
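Compounds (final 92 nM to 58 uM) are added to His-tagged MBNL1 and biotin-(CUG)12, then terbium anti-His antibody and streptavidin-XL665 (5 nM final). After 60 min at room temperature, the 665/545 nm ratio is read.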
TRPV1 potentiator = human TRPV1 potentiation. TRPV1-expressing cells, Fluo-8 calcium influx, capsaicin EC20 potentiation. potentiation, % at 8.33 µM. hit rate 0.02% among 320,000; in the data active = potentiation above about 80%; inconclusive = between about 30% and that limit; also: 0% is about no effect
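Cells expressing TRPV1 were dye-loaded with Fluo-8 and read kinetically: 10 s baseline, 3 min after compound (agonist portion), then 2 min after EC20 capsaicin (allosteric enhancer portion). Calcium-bound dye fluorescence at 480/520 nm.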
TCR activator = T cell receptor activation; 330,000 tested, under 10 active; primary human leukocytes, anti-CD3, IL-2 HTRF, 48 h; Potency, µM (highest dose often 9.22 µM), for inactives: at the highest dose activation of IL-2 secretion, usual class: activators; also: % of control where 0% means no effect
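Primary human leukocytes incubated 48 hr with anti-CD3 beads plus compound, without co-stimulation. Secreted IL-2 measured by HTRF (europium cryptate/d2 anti-IL-2 pair, 320 nm excitation, 665 nm emission).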
CBFb-RUNX1 inh = CBF-beta/RUNX1 interaction disruption; AID 1477; 230,000 tested, under 10 active; AlphaScreen CBFb-His/RUNX1-biotin binding, biochemical; Q01196+Q13951; Potency, µM (doses to about 59.8 µM), for the others: at the top dose activity, negative = inhibition, hits mostly inhibitors; also: % of control where 0% means no effect
Target sequence (Q01196 whole entry, looked up): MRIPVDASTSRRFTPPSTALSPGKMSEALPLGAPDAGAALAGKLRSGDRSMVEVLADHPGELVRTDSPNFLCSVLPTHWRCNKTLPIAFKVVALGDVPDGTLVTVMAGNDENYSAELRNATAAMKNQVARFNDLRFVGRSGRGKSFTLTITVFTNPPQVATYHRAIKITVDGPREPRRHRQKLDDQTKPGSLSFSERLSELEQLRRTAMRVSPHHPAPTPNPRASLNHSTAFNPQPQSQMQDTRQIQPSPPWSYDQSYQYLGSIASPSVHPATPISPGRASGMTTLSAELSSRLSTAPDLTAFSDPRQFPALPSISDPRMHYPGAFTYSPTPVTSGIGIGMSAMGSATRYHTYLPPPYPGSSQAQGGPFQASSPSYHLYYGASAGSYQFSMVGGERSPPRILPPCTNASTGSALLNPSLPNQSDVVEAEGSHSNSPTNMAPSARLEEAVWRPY
Target sequence (Q13951 whole entry, looked up): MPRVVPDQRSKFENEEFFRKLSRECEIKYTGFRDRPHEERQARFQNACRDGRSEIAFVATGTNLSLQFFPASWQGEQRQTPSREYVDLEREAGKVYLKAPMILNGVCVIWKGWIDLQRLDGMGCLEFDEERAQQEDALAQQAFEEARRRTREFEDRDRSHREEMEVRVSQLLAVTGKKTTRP
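Compounds were screened at multiple concentrations against a preformed CBF-beta(His)/RUNX1(biotin) complex (30 nM of each) for 15 min at room temperature, followed by 90 min with nickel and streptavidin beads and AlphaScreen reading.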
* = called active by the depositor; ? = inconclusive; · = no result shown; [ ] = dose if it differs, or a comment. This is a sample that favours compounds with a hit; in the whole collection about 0.35% have one here. Unless noted, calls follow the shape of the dose curve; as a rule, active = well fitted curve in the direction sought with a large enough effect; inconclusive = small, poorly fitted or top-dose-only effect, or another doubt; inactive = no such curve, though single readings can be large; an effect the other way counts as inactive or inconclusive.

SMILES	KinaseGlo FLuc	TRPV1 ag	MBNL1-CUG inh	TRPV1 potentiator	TCR activator	CBFb-RUNX1 inh
COc1cc(/C=N/NC(=O)c2nonc2C)ccc1O	-14%	1	?	11	3%	15%
CCn1cc(C(=O)NCCCN(C)c2ccccc2)c(=O)c2cc(S(=O)(=O)N(C)C)ccc21	2%	?	-4%	4	2%	-5%
CC(C)(C)c1ccc(/C=C/C(=O)N2CCc3ccccc3C2)cc1	-5%	?	10%	-13	-15%	7%
Cc1ccc(C(=O)CC(=O)c2ccccc2)cc1	·	81*	6%	-22	·	·
O=C(Nc1nc2ccccc2[nH]1)c1ccccc1	11µM*	6	-6%	-12	6%	-3%
CN1C=CC(=C2C(=O)c3ccccc3C2=O)C=C1	?	1	?	1	·	9%
Cc1nn(C)c(C(=O)Nc2ccc(S(=O)(=O)NC34CC5CC(CC(C5)C3)C4)cc2)c1Br	-1%	2	0%	81*	1%[46.1 µM]	7%
COc1ccc(NC(=O)c2ccccn2)cc1	13µM*	29	-6%	-23	0%	0%
COC(=O)N/N=C/c1ccc(-c2cccc(Cl)c2)o1	1%	21	?	-4	2%[46.1 µM]	8%
O=C(NCc1ccncc1)C1CCN(S(=O)(=O)c2cc(Cl)ccc2Cl)CC1	·	?	-4%	-9	2%	·
CCCCCCN1C=CC(=C2C(=O)c3ccccc3C2=O)C=C1	8.9µM*	3	?	-6	2%	1%
CN(C)c1ccc(C(=C2C=CC(=[N+](C)C)C=C2)c2ccc(N(C)C)cc2)cc1	5µM*	·	·	·	·	·
O=C(Nc1ccc(Br)cn1)c1ccc(Cl)s1	·	99*	5%	12	-4%	·
CN1CCC[C@@H]1c1cccnc1.O=C(O)c1ccccc1O.O=C([OH2+])c1ccccc1O.O=C([OH2+])c1ccccc1O.O=C([OH2+])c1ccccc1O.[Cu]	-4%[7.66 µM]	·	·	·	·	·
O=C1NC(=O)C(Cc2ccc(OCCN3COc4ccccc4C3=O)cc2)S1 (stereo not given)	·	·	·	·	·	6%
CCOC(=O)[C@H]1[C@H]2COc3ccc(C)cc3[C@@H]2N2C(=O)c3cc(Cl)ccc3NC(=O)[C@@]12C	·	82*	·	25	2%	·
CC1(C)CC(NCCN2CCN(C3=CC(=C(C#N)C#N)CC(C)(C)C3)CC2)=CC(=C(C#N)C#N)C1	·	9	3%	7	-3%	-6%
CCN1CCN(C2=CC3=CC(=C(C#N)C#N)CCC3CC2)CC1 (stereo not given)	3%	99*	?	-21	1%	-4%
Cc1cc(C)nc(N2CCCC(C(=O)Nc3ccc4c(c3)OCO4)C2)n1 (stereo not given)	-1%	83*	9%	7	0%	1%
COC(=O)/C=C/c1cccc(N(Cc2ccc(-c3ccc(N(C)C)cc3)cc2)C(=O)C2CCCCC2)c1	·	·	·	·	·	3%
Cc1nc(Cl)sc1C(=O)Nc1ccc(C(C)(C)C)cc1	·	80*	-8%	-2	-1%	·
O=C(NCCc1c[nH]c2ccccc12)c1ccccc1O	·	·	·	·	·	-2%
N#CCCSC(=S)[C@H]1CCCC1=N	0%[7.66 µM]	·	·	·	·	·
CCOC(=O)[C@H]1[C@H]2COc3ccc(C)cc3[C@@H]2N2C(=O)c3ccc(C)cc3NC(=O)[C@@]12C	·	?	·	-28	12%	·
CCN(CC)CCNC(=O)c1ccc(Cc2nc3ccccc3[nH]2)cc1	0%	·	·	·	·	·
SMILES	KinaseGlo FLuc	TRPV1 ag	MBNL1-CUG inh	TRPV1 potentiator	TCR activator	CBFb-RUNX1 inh
COc1ccc(NC(=O)c2nc3ccccc3s2)cc1	8.9µM*	?	23%[11.5 µM]	5	1%[46.1 µM]	5%
O=C(NC1CCN(Cc2ccccc2)CC1)c1ccc(-n2c(=O)c(=O)[nH]c3ccccc32)cc1	1%	·	·	·	·	·
Cc1cc(S(=O)(=O)N2CCC(NC(=O)C34CC5CC(CC(C5)C3)C4)CC2)ccc1-n1cnnn1	-3%	81*	-5%	-12	-6%	2%
Cc1ccc(C(=O)O/N=C(\N)c2nonc2N)cc1	11µM*	?	0%	-5	-2%[46.1 µM]	2%
CCC(=O)Nc1cc(C)c(NC(=O)c2ccco2)cn1	4%	13	-7%	-18	-4%	5%
Cc1nc2nc(-c3ccccc3)cn2nc1C	10µM*	3	?	-4	-21%	0%
c1ccc(-c2cn3nc4c(nc3n2)CCCC4)cc1	14µM*	5	?	2	-5%	-11%
Cc1cc(=O)[nH]c(N/N=C/c2c(C)nn(-c3ccccc3)c2C)n1	0%	5	7%	-13	2%	-4%
NS(=O)(=O)c1ccc(NC(=O)/C=C/c2cccs2)cc1	·	?	6%	-20	0%	-3%
O=S(=O)(O)C(c1ccccc1)[C@@H](O)c1ccccc1 (stereo not given in full)	0%[7.66 µM]	·	·	·	·	·
